# Source: PubChem
# Rows were chosen to be rich in hits. Some 2.4% of all compounds tested hit in one or more screens of this group.
# POLH inh: DNA polymerase eta (human) inhibition | recombinant Pol eta, fluorescent DNA replication assay | Q9Y253 | AID 588591 | Potency, µM (highest dose often 114 µM), usual class: inhibitors | 1.2% of 390,000 active
# Target sequence (Q9Y253 whole entry, looked up): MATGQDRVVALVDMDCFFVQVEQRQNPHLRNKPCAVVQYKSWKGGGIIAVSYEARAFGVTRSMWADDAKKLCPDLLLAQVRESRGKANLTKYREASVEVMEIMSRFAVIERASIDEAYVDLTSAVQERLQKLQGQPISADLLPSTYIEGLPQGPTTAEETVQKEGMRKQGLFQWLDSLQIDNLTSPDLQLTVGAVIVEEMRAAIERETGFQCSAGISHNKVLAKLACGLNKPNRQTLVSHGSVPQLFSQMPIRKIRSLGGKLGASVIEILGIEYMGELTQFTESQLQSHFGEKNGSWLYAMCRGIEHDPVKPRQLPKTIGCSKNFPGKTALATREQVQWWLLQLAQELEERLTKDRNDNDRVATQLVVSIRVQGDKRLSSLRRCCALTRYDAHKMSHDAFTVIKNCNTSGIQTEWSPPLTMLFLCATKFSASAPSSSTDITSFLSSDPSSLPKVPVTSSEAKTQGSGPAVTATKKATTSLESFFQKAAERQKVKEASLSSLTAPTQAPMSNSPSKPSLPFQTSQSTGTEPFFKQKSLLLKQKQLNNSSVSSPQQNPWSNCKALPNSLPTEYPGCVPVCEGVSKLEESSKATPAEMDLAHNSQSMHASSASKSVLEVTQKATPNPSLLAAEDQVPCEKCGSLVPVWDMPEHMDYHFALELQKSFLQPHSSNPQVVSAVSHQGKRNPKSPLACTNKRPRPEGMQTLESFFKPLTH
#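 Pol eta (10 nM) was preincubated with compounds for 15 min at room temperature, after which fluorescent replication substrate (50 nM final) was added to start the reaction. Fluorescence was read kinetically at 0 and 10 min.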
# POLI inh: inhibitors of human DNA polymerase iota; Pol iota fluorescent replication assay, 10 min; Potency, µM (doses to about 115 µM), most hits filed as inhibitors; 1% of 390,000 active; AID 588590
#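 Fluorescent replication assay read twice, at 0 min and 10 min after adding 50 nM (final) substrate. Enzyme (10 nM) and compounds were first incubated 15 min at room temperature; enzyme-free buffer wells were negative controls.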
# WRN inhibitor: blocks human WRN helicase; Q14191; WRN helicase unwinding, fluorescent forked duplex, kinetic; Potency, µM (titrated, usually from 114 µM), hits mostly inhibitors; 0.46% of 360,000 active; AID 651768; further: nearly all actives have a fitted effect of over 55% in size
#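 Kinetic fluorescence helicase assay: unwinding of a quenched forked DNA duplex (100 nM final) with 2 mM ATP final raises red fluorescence (525/598 nm). Compounds sat 15 min at room temperature with 20 nM WRN beforehand.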
# FEN1 inhibitor: human FEN1 inhibition; P39748; Recombinant FEN1 flap cleavage, fluorescence, 15 min; Potency, µM (doses to about 114 µM), usual class: inhibitors; 0.35% of 390,000 active; AID 588795; further: nearly all actives have a fitted effect of over 65% in size
#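 Nuclease activity of 10 nM FEN1 was measured after 15 min of room-temperature exposure to titrated compounds, by adding 50 nM flap substrate and reading plates at 0 and 15 min.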
# Pol beta inh: DNA polymerase beta (human) inhibition; P06746; Pol beta primer extension/strand displacement, fluorescence kinetic; 1.3% of 340,000 active; AID 485314; Potency, µM (series often up to 114 µM), actives largely listed as inhibitors
#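 Reaction started by 50 nM substrate onto compound-treated Pol beta (10 nM, 15 min preincubation, room temperature); plates read at 0 min and 10 min. Normalized concentration-effect data fitted by four-parameter Hill equation.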
# POLK inh: DNA polymerase kappa (human) inhibition. Q9UBT6. purified Pol kappa, fluorescent DNA synthesis assay, 10 min. Potency, µM (series often up to 107 µM), actives largely listed as inhibitors. 0.53% of 400,000 active. AID 588579
#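 Enzyme at 10 nM met test compounds for 15 min at room temperature. Substrate addition (50 nM final) began the reaction, which was monitored by fluorescence at 0 and 10 min.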
# A number is an active result; . = inactive; ? = inconclusive; / = no result shown; [ ] = remark or other dose. The call rests on the fitted dose curve; in most records, active means well fitted curve in the direction sought with a large enough effect; inconclusive means small, poorly fitted or top-dose-only effect, or another doubt; inactive means no such curve, though single readings can be large; an effect the other way counts as inactive or inconclusive.
SMILES,POLH inh,POLI inh,WRN inhibitor,FEN1 inhibitor,Pol beta inh,POLK inh
COc1ccc(CCn2c(C)nc3c(c(=O)c4ccccc4n3C)c2=O)cc1,.,.,.,50.1µM,.,.
COC(=O)c1oc2ccccc2c1N,.,?,.,.,.,.
Cc1onc(-c2ccccc2)c1C(=O)Nc1nnc(COc2ccc(Cl)cc2)s1,.,.,56µM,.,.,.
COc1c2ccc(OCC/C(C)=C/C(=O)C=C(C)C)cc2nc2occc12,45µM,?,.[11.6 µM],.,/,.
COc1ccc(OC)c(NC(=O)C2(C)CCN2Cc2ccc(SC)cc2)c1 (configuration not stated),/,/,.,/,/,/
CC(=O)Nc1cc(-c2nc3ccccc3s2)ccc1C,/,.,/,.,.,.
Nc1cccc2nc3ccccc3cc12,.,.,.,.,8.91µM,.
NC1=NC(=O)C(=Cc2ccccc2)S1,.,.,.,.,/,.
Cc1nc2cnc(N3CCN(C)CC3)nc2n(CCc2ccccc2)c1=O,/,/,/,/,/,.
CCOc1nc(N=C(N)N)nc2c(C)cccc12,.,.,.[11.6 µM],45µM,.,.
O=C1C(=O)c2cccnc2-c2ncccc21,/,/,18µM,/,/,/
CCN(CC)CCOc1c(Br)ccc2c1sc1nc3n(c(=O)c12)CCC3,.,?,.,50.1µM,.,.
COC(=O)c1cccc(NC(=O)CSc2nc(O)c(-c3ccccc3)c(=O)[nH]2)c1,25.1µM,?,.[11.6 µM],.,?,?
Cc1cc(NC(=O)CSc2ncnc3sccc23)no1,.,.,.,.,.,.
CCOc1cc(/C=C2\SC(=S)N(N3CCOCC3)C2=O)ccc1O,.,.,.,.,.,.
Cc1ccc(NC(=O)CN(C)C(=O)c2cccc(S(=O)(=O)N3CCc4ccccc4C3)c2)cc1,.,/,.,/,/,/
COc1ccc(CCNC(=O)CSCc2nc(-c3cccc(C)c3)oc2C)cc1OC,.,.,/,.,.,.
O=C(CNC(=O)c1ccc(Br)cc1)N=Nc1c(O)[nH]c2ccc([N+](=O)[O-])cc12,.,?,.,.,?,.
Cc1nnc(Sc2cc(C(=O)NCc3ccco3)c3ccccc3n2)s1,?,?,.,.,22.4µM,.
O=C(CSc1nnc(-c2ccc(Cl)cc2)o1)N1CCN(c2ccccc2)CC1,/,/,/,/,31.6µM,/
COCCCN(C(=O)C1=COCCO1)c1c(N)n(Cc2ccccc2)c(=O)[nH]c1=O,.,/,.,/,/,/
C[C@H]1CN([C@@H](C)CO)C(=O)CCCn2nncc2CO[C@@H]1CN(C)Cc1ccccc1C(F)(F)F,.,/,.,/,/,/
CN(/C=C/C(=C/C=[N+](C)c1ccccc1)OCCCS(=O)(=O)[O-])c1ccccc1,?,?,.,.,28µM,?
CC(=O)n1cc(N(C(=O)CCl)c2ccc(C)cc2)c2ccccc21,32µM,.,.,.,.,.
Cc1ccc(S(=O)(=O)N2[C@@H](c3ccc(Cl)cc3)C(C(=O)O)=CC[C@H]2c2ccc(Cl)c(Cl)c2)cc1,89.1µM,?,.[11.6 µM],?,/,.
COCCCn1c2nc3ccccc3nc2c2c(=O)n(CC3CCCO3)cnc21 (configuration not stated),.,.,.,.,.,.
CC(C)COC(=O)N1CCCCC1c1cc(C(=O)Nc2ccccc2)no1 (configuration not stated),/,/,.,/,/,/
Cc1ccc(OCC(=O)Nc2cccc(-c3nc4ccccc4s3)c2)cc1,.,.,/,.,?,.
O=S(=O)(NCCc1csc(-c2ccc(F)cc2)n1)c1ccc(Cl)cc1,.,.,/,.,.,.
Cc1[nH]c2ccccc2c1/C=N/NC(=O)c1ccc(N)cc1,.,.,.,.,20µM,.
